Measurements reported in the supplement of paper PMC6555819.

test system: PPARg DBDmut:RXRa IVT, anti-PPARg (DBD mutation: PPARg1 K132A/R137A, NR concentration 270 nM, RXRa partner concentration 90 nM); assay: PBM binding z-score (relative to random genomic background probes); higher = stronger binding; sequences stand for … in GC…GCGATTGACAGCGTAGAATGAAGG
Procedure, shortened: (§1)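 Random background probes are the reference for binding z-scores. These scores derive from regression-normalized fluorescence on custom Agilent 4×180K protein-binding microarrays incubated 1 h with ligand-free nuclear receptor dimers. Binding was detected with antibodies against each partner (one per run).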

Row | Sequence | PBM binding z-score
1 | TATACAGGGTCAAAGGGCAGAGTACGAATGTCGA | 3.49
2 | CGTCCAAGGTCAAAGGTCAGGGAAGAGATGACGG | 1.42
3 | CAAACTAGGTCACCGGAAGGTCAAAGTTCGCATG | 4.1
4 | TAGCCTAGGTTATGCGGGCCAGTATAGTGTCGGC | -0.658
5 | CCTACTGGGCCAAAAAGGCCATTGATGCCGATAA | 0.199
6 | ATCTCTAGGTTAAAGTTCAGTGAATCCCGAGGAT | 1.98
7 | CCGACTGGGGCAAAGGTTACGATACTCAGTACGA | 0.809
8 | ACTCGGAGGACAGAGGTCAGAGCTACGCCAGTGA | -0.153
9 | CAAACTAGGTCACAGAGGTCAAAGTTCGTGCGTA | 4.88
10 | CCAGACAGGTGAAAGGTCACTCAGTCTGGTACGC | 0.814
11 | CAATCTAGGTCACAGAGGTCAAAGTCCGTGCGTA | 7.18
12 | ACTAGCAGGTCAAGGGTCACTCAAGATTAGTCCG | 1.23
13 | CATACACGGTCAGCTAGGCCAGAGTAGGGACGGC | 0.102
14 | GCTTCCGGGTCAAAGGTTATAGCATGAATAGAAT | 2.92
15 | TCAGATAGGTAAAGGTGAAAGTCGAACGATATGA | 0.559
16 | CTAACTAGGTCACCGGAAGGTCAAAGTCCGCATG | 3.69
17 | CGTCCAAGGTCAGCAGGTGAGTGAAAGCGACGTG | -0.33
18 | TCTAGTAGGTCACGGAGGTCACACACGACGGGTA | 4.06

Row | Sequence | PBM binding z-score
19 | TCATATAGGTAATAAAGGTGAAAGTCGGCATCTA | 0.942
20 | CAAAATAGGTCAAGGTCAAAGTCGGTTTGTGCCA | 1.72
21 | CGTCCAAGGTCAGCAGGTCAGAGAAAGCGACGTG | 0.0227
22 | CGTCCAAGGTCAAAGGTCACTGAAGAGATGACGG | 2.37
23 | TCTAGTTGGTCACGGAGGTCACACGCGACGGGTA | 1.06
24 | TCATATAGGTTAAAGGTGAAAGTCGGTGTGGTAA | 2.27
25 | CAAACTAGGTCACGAGGTCAAAGTCCGCTTCCCG | 2.5
26 | CCTACTGGGCCAAGGTCTTTGATCAGTCAAAGCA | -0.858
27 | CGTCCAAGGTCAATGCTAGCTCAGTGAAAGCATT | -0.245
28 | CCTAGTGGGCCAAAGGTCATTGATTCCAATGCTC | 2
29 | CCTGCTAGGTCAAGGGTCAGCTAAAGCAGCTCGC | 0.536
30 | AGTCAAATTTCACTAGGTAACGTAAGATTCAGCT | 0.835
31 | ACTCGGAGGGCAAAGGTCAGAGCTACGCCAGTGA | -0.0277
32 | GATACAGGGTCAGCTAGAGGTCAGAGTATGGAAA | 0.365
33 | AGAATGGGGTTAAGATCAGGGAAACAGAATACAT | 1.77
34 | TCATATAGGTAATCAGGTGAAAGTCCGTAAGTTA | 1.73
35 | CGTCCAAGGTCAAGGTCACTGAAAGAGACTCGAA | 1.81
36 | CGTCCAAGCTCAGCAGGTCAGTGAAAGCGACGTG | -0.634

test system: PPARg DBDmut IVT, anti-PPARg (DBD mutation: PPARg1 K132A/R137A, NR concentration 270 nM); assay: as above
Procedure, shortened: as §1

Row | Sequence | PBM binding z-score
37 | TATACAGGGTCAAAGGGCAGAGTACGAATGTCGA | 2.57
38 | CGTCCAAGGTCAAAGGTCAGGGAAGAGATGACGG | 0.451
39 | CAAACTAGGTCACCGGAAGGTCAAAGTTCGCATG | 1.26
40 | TAGCCTAGGTTATGCGGGCCAGTATAGTGTCGGC | -0.513
41 | CCTACTGGGCCAAAAAGGCCATTGATGCCGATAA | -0.751
42 | CGAACTAGGTCAAAGGCCAGTGAAAGGCGACGTA | 0.408
43 | ATCTCTAGGTTAAAGTTCAGTGAATCCCGAGGAT | 1.29
44 | CCGACTGGGGCAAAGGTTACGATACTCAGTACGA | 0.584
45 | ACTCGGAGGACAGAGGTCAGAGCTACGCCAGTGA | -0.704
46 | CAAACTAGGTCACAGAGGTCAAAGTTCGTGCGTA | 5.18
47 | CCAGACAGGTGAAAGGTCACTCAGTCTGGTACGC | 0.242
48 | CAATCTAGGTCACAGAGGTCAAAGTCCGTGCGTA | 5.24
49 | ACTAGCAGGTCAAGGGTCACTCAAGATTAGTCCG | 1.92
50 | CATACACGGTCAGCTAGGCCAGAGTAGGGACGGC | 0.44
51 | GCTTCCGGGTCAAAGGTTATAGCATGAATAGAAT | 1.77
52 | TCAGATAGGTAAAGGTGAAAGTCGAACGATATGA | 0.38
53 | ATATGTAGGTCAGGGTCATTCAGAAAGTAGGGAA | 2.1
54 | CTAACTAGGTCACCGGAAGGTCAAAGTCCGCATG | 4.14
55 | CGTCCAAGGTCAGCAGGTGAGTGAAAGCGACGTG | -0.746
56 | TCTAGTAGGTCACGGAGGTCACACACGACGGGTA | 4.54

Row | Sequence | PBM binding z-score
57 | TCATATAGGTAATAAAGGTGAAAGTCGGCATCTA | 1.43
58 | CAAAATAGGTCAAGGTCAAAGTCGGTTTGTGCCA | 1.63
59 | CGTCCAAGGTCAGCAGGTCAGAGAAAGCGACGTG | -0.591
60 | CGTCCAAGGTCAAAGGTCACTGAAGAGATGACGG | 1.21
61 | TCTAGTTGGTCACGGAGGTCACACGCGACGGGTA | 1.9
62 | TCATATAGGTTAAAGGTGAAAGTCGGTGTGGTAA | 1.26
63 | CAAACTAGGTCACGAGGTCAAAGTCCGCTTCCCG | 3.48
64 | CCTACTGGGCCAAGGTCTTTGATCAGTCAAAGCA | -1.46
65 | CGTCCAAGGTCAATGCTAGCTCAGTGAAAGCATT | -0.858
66 | CCTAGTGGGCCAAAGGTCATTGATTCCAATGCTC | 0.985
67 | CCTGCTAGGTCAAGGGTCAGCTAAAGCAGCTCGC | -0.955
68 | AGTCAAATTTCACTAGGTAACGTAAGATTCAGCT | 0.824
69 | ACTCGGAGGGCAAAGGTCAGAGCTACGCCAGTGA | -0.839
70 | GATACAGGGTCAGCTAGAGGTCAGAGTATGGAAA | -0.0888
71 | AGAATGGGGTTAAGATCAGGGAAACAGAATACAT | 1.97
72 | TCATATAGGTAATCAGGTGAAAGTCCGTAAGTTA | 1.86
73 | CGTCCAAGGTCAAGGTCACTGAAAGAGACTCGAA | 0.436
74 | CGTCCAAGCTCAGCAGGTCAGTGAAAGCGACGTG | -0.872
75 | CGAACTAGGTCAAAGGACACTGAAAGGCGACGTA | 1.03
